Measurements as given in PubChem BioAssay (NCATS).
Results filed as inconclusive are left out. The source made the active and inactive calls. The call rests on the fitted dose curve; in most records, active means well fitted curve in the direction sought with a large enough effect; inconclusive means small, poorly fitted or top-dose-only effect, or another doubt; inactive means no such curve, though single readings can be large; an effect the other way counts as inactive or inconclusive.

Legend:
[1] = target: Cellular tumor antigen p53 (Homo sapiens) (UniProt P04637); experiment: Primary qHTS for small molecule compounds that upregulate eGFP-tagged delta133p53alpha (in N-terminal) cells. (AID 2060322); conditions: NCI-H358 eGFP-delta133p53alpha fluorescence, 24 h; activation: stronger effect = higher value;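 further: series mostly up to about 56 µM; 0% = DMSO vehicle and 100% = reference activator; nearly all actives have a fitted effect of over 75% in size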
Cellular tumor antigen p53 (Homo sapiens), sequence (P04637 whole entry, looked up): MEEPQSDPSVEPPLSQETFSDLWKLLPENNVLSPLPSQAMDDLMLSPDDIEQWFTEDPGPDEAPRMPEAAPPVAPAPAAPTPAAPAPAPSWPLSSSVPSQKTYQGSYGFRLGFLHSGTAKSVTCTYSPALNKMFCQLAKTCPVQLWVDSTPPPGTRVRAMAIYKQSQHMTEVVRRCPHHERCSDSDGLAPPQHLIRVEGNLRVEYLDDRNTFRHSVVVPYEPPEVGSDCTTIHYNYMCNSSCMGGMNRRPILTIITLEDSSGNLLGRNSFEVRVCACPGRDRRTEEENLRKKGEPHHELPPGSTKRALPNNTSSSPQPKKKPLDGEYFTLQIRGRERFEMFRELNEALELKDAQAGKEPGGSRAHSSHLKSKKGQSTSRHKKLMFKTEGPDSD
Outline: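 NCI-H358 cells pre-induced 24 h with 10 ng/ml doxycycline to express N-terminal eGFP-delta133p53alpha, then dosed 24 h at 37C without doxycycline; fixed, Hoechst-stained, GFP intensity by laser scanning cytometry, normalized to DMSO (0%) and 57.5 uM 5-azacytidine (100%).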

[2] = target: Aldehyde dehydrogenase, mitochondrial (Homo sapiens) (UniProt P05091); experiment: qHTS for Inhibitors of the Aldehyde Dehydrogenase Family (ALDH2) Primary screen (AID 2061308);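 further: plate controls were vehicle for no effect and reference inhibitor for full effect; nearly all actives have a fitted effect of over 55% in size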
[3] = target: Retinaldehyde dehydrogenase 3 (Homo sapiens) (UniProt P47895); experiment: qHTS for Inhibitors of the Aldehyde Dehydrogenase Family (ALDH1A3) Primary screen (AID 2061315);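 further: plate controls were DMSO vehicle for no effect and reference inhibitor for full effect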

COCC(=O)N1CCc2cc(-c3csc(NC(=O)c4cc(OC)cc(OC)c4)n3)ccc21
inactive: activation [1] 13.7% | Potency [2] | Potency [3]

C/C1=C\CC[C@]2(C)O[C@H]2C(=O)c2c(C)coc2C1
inactive: activation [1] 20.5% | Potency [2] | Potency [3]

Cc1cc(N2CCN(C(=O)Oc3ccc(-c4ccccc4)cn3)CC2)c2ccccc2n1
inactive: activation [1] -10.3% | Potency [2] | Potency [3]

CC(c1c[nH]c2ccccc12)C(O)C(=O)O (stereo not given)
inactive: activation [1] -11.5% | Potency [2] | Potency [3]

C[C@@H]1C[C@@H](O)[C@@]2(CO)C(CO)=CCC[C@@H]2[C@@]12C[C@@H](c1ccoc1)OC2=O
inactive: activation [1] 21.4% | Potency [2] | Potency [3]

C=C1CC23CC1(O)CCC2C1=CC2OC(=O)C(C)(C2O)C1C3C(=O)O (stereo not given)
inactive: activation [1] 6.87% | Potency [2] | Potency [3]

CCC(C)(O)C(O)C(=O)OCc1ccc(O[C@@H]2O[C@H](CO)[C@@H](O)[C@H](O)[C@H]2O)cc1 (stereo not given in full)
inactive: activation [1] -6.87% | Potency [2] | Potency [3]

CC1(C)CC[C@]2(C(=O)O)CC[C@]3(C)C(=CCC4[C@@]5(C)CC[C@H](O[C@@H]6O[C@H](C(=O)O)[C@@H](O)[C@H](O)[C@H]6O)C(C)(CO)C5CC[C@]43C)C2C1 (stereo not given in full)
inactive: activation [1] 12.2% | Potency [2] | Potency [3]

COC(=O)C1=COC(OC2OC(CO)C(O)C(O)C2O)C2C1C=CC2(O)CO (stereo not given)
inactive: activation [1] -3.57% | Potency [2] | Potency [3]

CC/C=C\CC1C(=O)C=CC1(CCCCCCCC(=O)O)OC(C)=O (stereo not given)
inactive: activation [1] -22.9% | Potency [2] | Potency [3]
